Experimental data from ChEMBL document CHEMBL1961873, “Compounds: GSK PKIS; Assays: Nanosyn kinase panel” (2012).

Target: T1, Serine/threonine-protein kinase Nek9 (Homo sapiens) (UniProt Q8TD19)
T1 sequence (whole entry): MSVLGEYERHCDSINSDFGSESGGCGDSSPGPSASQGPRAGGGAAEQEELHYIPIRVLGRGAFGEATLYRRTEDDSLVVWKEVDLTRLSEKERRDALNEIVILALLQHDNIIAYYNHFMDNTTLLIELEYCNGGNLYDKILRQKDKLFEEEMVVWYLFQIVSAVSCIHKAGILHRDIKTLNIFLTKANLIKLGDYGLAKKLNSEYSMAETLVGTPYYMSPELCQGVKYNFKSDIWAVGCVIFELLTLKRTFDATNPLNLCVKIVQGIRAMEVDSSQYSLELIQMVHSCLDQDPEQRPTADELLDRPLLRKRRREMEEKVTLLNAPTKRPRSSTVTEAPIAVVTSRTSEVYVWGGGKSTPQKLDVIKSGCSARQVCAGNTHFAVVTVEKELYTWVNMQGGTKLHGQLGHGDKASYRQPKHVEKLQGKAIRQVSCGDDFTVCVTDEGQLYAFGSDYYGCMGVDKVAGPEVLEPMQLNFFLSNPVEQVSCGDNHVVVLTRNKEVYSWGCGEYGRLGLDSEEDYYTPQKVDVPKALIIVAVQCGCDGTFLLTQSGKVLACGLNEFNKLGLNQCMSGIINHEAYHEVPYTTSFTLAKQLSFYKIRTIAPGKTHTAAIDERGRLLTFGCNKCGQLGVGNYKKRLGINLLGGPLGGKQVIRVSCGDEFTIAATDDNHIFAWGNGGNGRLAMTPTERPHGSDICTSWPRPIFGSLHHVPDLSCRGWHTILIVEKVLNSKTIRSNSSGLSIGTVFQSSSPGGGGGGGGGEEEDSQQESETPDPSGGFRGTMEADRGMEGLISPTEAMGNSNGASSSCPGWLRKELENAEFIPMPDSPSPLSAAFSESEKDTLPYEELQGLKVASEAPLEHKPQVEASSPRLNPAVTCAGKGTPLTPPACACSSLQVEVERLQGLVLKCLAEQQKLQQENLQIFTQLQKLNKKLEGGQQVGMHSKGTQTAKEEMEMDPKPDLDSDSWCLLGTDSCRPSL
Conditions: at 1 µM
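Also: each value is a mean percent inhibition of NEK9.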

Question: Which inhibition does the source give for `CCn1c(-c2nonc2N)nc2c(C#CC(C)(C)O)nc(OCCNC)cc21` here?
Answer: Its inhibition is 7.49%.

Question: Which inhibition does the source give for `COC(=O)Nc1nc2cc(Oc3ccc(NC(=O)Nc4cccc(Br)c4)cc3)ccc2[nH]1` here?
Answer: Its inhibition is 15.4%.

Question: How did the inhibition turn out when `Nc1nccc(-c2c(-c3ccc(F)cc3)nn3cc(C(F)(F)F)ccc23)n1` was run?
Answer: The inhibition was 0.92%.

Question: For `CN(C)CCCn1c(-c2nonc2N)nc2cnccc21`, which inhibition is on record?
Answer: The inhibition was 12.3%.

Question: With `COc1cc(Nc2nccc(-c3cnn4ncccc34)n2)cc(OC)c1` as the molecule, how does the inhibition read?
Answer: The inhibition was 69.9%.

Question: Which inhibition does the source give for `C[C@@H](Oc1cc(-n2cnc3ccc(OC[C@@H](O)CO)cc32)sc1C(N)=O)c1ccccc1Cl` here?
Answer: The inhibition was 91.4%.

Question: `N#Cc1cccc(Nc2nccc(-c3cnn4ncccc34)n2)c1` was tested. Which inhibition did it give?
Answer: Its inhibition is 15.6%.

Question: `COc1cc(/C=N/Nc2ncnc3c2cnn3C(C)C)ccc1O` was tested. Which inhibition did it give?
Answer: The inhibition was 5.67%.

Question: `Nc1ccc(C#Cc2cncnc2Nc2ccc(OCc3cccc(F)c3)c(Cl)c2)cc1` was tested. Which inhibition did it give?
Answer: The inhibition was 6.07%.

Question: Which inhibition does the source give for `Cc1ccc2c(c1)/C(=N/Nc1ccc(S(N)(=O)=O)cc1)C(=O)N2` here?
Answer: Its inhibition is 4.02%.

Question: How did the inhibition turn out when `NC(=O)c1cccc(Nc2nccc(Nc3cccc(F)c3)n2)c1` was run?
Answer: The inhibition was 11%.

Question: With `NS(=O)(=O)c1ccc(NC=C2C(=O)Nc3ccc4ncsc4c32)cc1` as the molecule, how does the inhibition read?
Answer: The inhibition was 32%.

Question: Which inhibition does the source give for `Cc1ccc2c(-c3ccnc(Nc4cccc(C(F)(F)F)c4)n3)c(-c3ccccc3)nn2n1` here?
Answer: Its inhibition is 7.33%.

Question: `NS(=O)(=O)c1ccc(N/N=C2\C(=O)Nc3ccc(Cl)cc32)cc1` was tested. Which inhibition did it give?
Answer: Its inhibition is 9.42%.

Question: With `COC(=O)c1cncc(/C=C/c2c(C)cc(O)cc2C)c1` as the molecule, how does the inhibition read?
Answer: Its inhibition is 3.89%.

Question: How did the inhibition turn out when `COc1cccc(-n2ncc3c(N/N=C/c4ccc(S(C)(=O)=O)cc4)ncnc32)c1` was run?
Answer: Its inhibition is 1.23%.

Question: With `CN(C)C(=O)O[C@H]1CN[C@H](C#Cc2cc3ncnc(Nc4ccc(OCc5cccc(F)c5)c(Cl)c4)c3s2)C1` as the molecule, how does the inhibition read?
Answer: The inhibition was -1.84%.

Question: `Cc1cc(Cl)cc2c1NC(=O)C2=NNc1ccc(S(N)(=O)=O)cc1` was tested. Which inhibition did it give?
Answer: Its inhibition is 10.9%.

Question: Which inhibition does the source give for `Cc1ccc(C(=O)NC2CC2)cc1-c1ccc2[nH]ncc2c1` here?
Answer: The inhibition was -2.78%.

Question: With `O=C(Nc1ccc(Oc2ccc3[nH]c(NC(=O)c4ccco4)nc3c2)cc1)Nc1cc(C(F)(F)F)ccc1F` as the molecule, how does the inhibition read?
Answer: Its inhibition is 6.87%.

Question: With `NS(=O)(=O)c1ccc(-c2cc3ccncc3cc2OCc2ccccc2)cc1` as the molecule, how does the inhibition read?
Answer: Its inhibition is 7.84%.

Question: `Cc1cc(O)cc(C)c1/C=C/c1cncc(C(=O)N(C)C)c1` was tested. Which inhibition did it give?
Answer: The inhibition was 4.45%.

Question: Which inhibition does the source give for `CN(c1ccc(NC(=O)Nc2ccc(OC(F)(F)F)cc2)cc1)c1ccnc(Nc2cccc(S(N)(=O)=O)c2)n1` here?
Answer: Its inhibition is 17.1%.

Question: With `Cc1ccc(O)cc1Nc1ccnc2ccc(S(C)(=O)=O)cc12` as the molecule, how does the inhibition read?
Answer: Its inhibition is 7.62%.

Question: With `Cc1cc(-c2ccccn2)cc(C)c1/C=C/c1cncc(-c2nn[nH]n2)c1` as the molecule, how does the inhibition read?
Answer: Its inhibition is 5.99%.

Question: For `O=C1Nc2ccccc2/C1=C/Nc1ccc2[nH]c(=O)[nH]c2c1`, which inhibition is on record?
Answer: The inhibition was 15.6%.

Question: Which inhibition does the source give for `ON=C1CCc2cc(-c3nc(C4CCNCC4)[nH]c3-c3ccncc3)ccc21` here?
Answer: The inhibition was 1.01%.

Question: Which inhibition does the source give for `C[C@@H](Oc1cc(-n2cnc3ccc(OCC4CCN(C)CC4)cc32)sc1C(N)=O)c1ccccc1C(F)(F)F` here?
Answer: Its inhibition is 102%.

Question: How did the inhibition turn out when `Cc1nc(-c2ccccc2)n2nc(NCCCN3CCOCC3)ncc12` was run?
Answer: The inhibition was 8.77%.

Question: `[O-][S+]1CCN(Cc2ccc(-c3ccc4ncnc(Nc5ccc(OCc6ccccc6)c(Cl)c5)c4c3)o2)CC1` was tested. Which inhibition did it give?
Answer: Its inhibition is 3.24%.

Question: How did the inhibition turn out when `Oc1cccc(-c2nc(-c3ccccc3)[nH]c2-c2ccncc2)c1` was run?
Answer: The inhibition was 6.73%.

Question: For `Nc1nccc(-c2c(-c3ccc(F)cc3)ncn2CCCN2CCOCC2)n1`, which inhibition is on record?
Answer: The inhibition was 15.2%.

Question: `Cc1ccc(Nc2ccnc(Nc3cccc(C(N)=O)c3)n2)cc1O` was tested. Which inhibition did it give?
Answer: Its inhibition is 10.2%.
